The values that follow come from PubChem BioAssay AID623866 (Sanford-Burnham Center for Chemical Genomics, 2012).

Molecules are shown by their SMILES. The list shows a part of the results. Calls of active or inactive are those of the source. No rule for the calls is given here.

The target in this assay is Tyrosine-protein phosphatase non-receptor type 5 (Homo sapiens) (UniProt P54829). As to the kind of experiment: retest of PTPN5 enzyme inhibition – biochemical, fluorescence intensity, single concentration, confirmation (AID 623866).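 Also: 0% = enzyme with substrate plus DMSO and 100% = substrate without enzyme.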 The following applies: recombinant STEP, OMFP fluorogenic substrate, at 20 µM, hits give high values.
Sequence of Tyrosine-protein phosphatase non-receptor type 5 (Homo sapiens) (P54829 whole entry, looked up): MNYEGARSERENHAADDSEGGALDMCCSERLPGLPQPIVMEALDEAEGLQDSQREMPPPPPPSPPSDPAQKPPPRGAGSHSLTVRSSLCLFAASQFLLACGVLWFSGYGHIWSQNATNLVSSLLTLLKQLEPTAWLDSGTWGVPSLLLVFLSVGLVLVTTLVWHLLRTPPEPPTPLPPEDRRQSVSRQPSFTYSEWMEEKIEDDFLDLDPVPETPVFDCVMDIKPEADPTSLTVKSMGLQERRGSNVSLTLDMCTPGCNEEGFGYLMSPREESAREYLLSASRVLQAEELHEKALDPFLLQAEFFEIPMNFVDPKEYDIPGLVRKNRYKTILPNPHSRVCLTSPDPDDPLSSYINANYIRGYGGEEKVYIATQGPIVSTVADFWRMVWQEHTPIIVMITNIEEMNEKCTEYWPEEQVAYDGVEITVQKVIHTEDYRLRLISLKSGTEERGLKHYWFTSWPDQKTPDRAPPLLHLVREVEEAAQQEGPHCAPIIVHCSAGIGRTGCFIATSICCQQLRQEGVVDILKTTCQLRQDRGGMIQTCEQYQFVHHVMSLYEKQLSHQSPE
Turning to `CCCS(=O)(=O)N1CCCC(C(=O)NCc2ccco2)C1` (centres undefined), the inhibition is 1.82% (inactive).
Under `COCc1c(C(=O)N/N=C/C2CC=CCC2)nnn1-c1nonc1N` (centres undefined) stands -1.89% (inactive); under `C/C=C/C(=O)Nc1ccc(N2CCN(c3ccc(C(F)(F)F)cn3)CC2)nc1`, 12.4% (inactive); under `Cc1ccc(S(=O)(=O)c2c[nH]c3ccc(Cl)cc3c2=O)cc1`, 23.8% (active).
The same measure for `Cc1ccn2c(-c3csc(Nc4ccc(C(=O)O)cc4)n3)c(C)nc2c1`: -1.96% (inactive); for `O=C(N/N=C/c1cccc(Br)c1)c1ccc(N2CCCC2=O)cc1`: 41.4% (active); for `O=C(N/N=C/c1coc2ccccc2c1=O)c1cc2ccccc2o1`: 24.4% (active).
The same measure for `O=C(CSC(=S)N1CCCCC1)c1c(F)cccc1F`: -5.75% (inactive); for `Nc1c(Cl)cc(-c2csc(N3CCCC3c3nc4cc(Cl)c(Cl)cc4n3CCOCCO)n2)cc1Cl` (centres undefined): 20.3% (inactive).
As for `Cc1ccc(CNC(=O)CSc2nnc3c(n2)[nH]c2ccc(F)cc23)cc1`, the inhibition is -0.633% (inactive).
Consider `N#Cc1ccc(C(=O)Nc2cccc3cccnc23)c(F)c1`, for which the inhibition is -3.4% (inactive).
Under `C/C(=N\Nc1ccc(S(N)(=O)=O)cc1[N+](=O)[O-])c1cccs1` stands 64.7% (active); under `Cc1ccc(OCC(=O)Nc2ccc(-c3nc4ncccc4o3)cc2)cc1`, 23.6% (inactive).
The same measure for `COc1ccc2[nH]c(=O)c(-c3noc(-c4ccc(F)cc4)n3)cc2c1`: 8.96% (inactive).
The same measure for `O=C(Nc1cccnc1)c1cc2cc(Br)ccc2oc1=O`: 8.13% (inactive); for `O=C(COc1cccc(F)c1)Oc1ccc(C(=O)c2ccccc2)cc1`: 12.2% (inactive).
`CCc1ccc(NC(=O)CS(=O)CC(=O)NCCCc2ccccc2)cc1` (centres undefined): the inhibition is -4.12% (inactive).
The same measure for `Cc1c(CCC(=O)O)c(=O)oc2c(C)c(OCc3ccccc3Cl)ccc12`: 42.7% (active); for `Cc1cc(C(=O)N2CCN(c3ccccn3)CC2)c(C)o1`: 7.4% (inactive).
Regarding `COCCN(C(=S)Nc1ccccc1OC)C1CCN(C(C)C)CC1`, the inhibition was 7.61% (inactive).
Consider `O=C(NN=Cc1ccccc1O)NN=Cc1ccccc1O`, for which the inhibition was 90.1% (active).
The same measure for `Cc1ccc(-c2nnc(-c3ccc(NC(=O)c4cccs4)cc3)o2)cc1`: 10.7% (inactive); for `N#Cc1c(-c2cccs2)nc(SCC(=O)c2ccc(Br)cc2)[nH]c1=O`: 103% (active); for `Cc1ccccc1CC1(CO)CCCN(C(=O)c2cc(-c3ccccc3)no2)C1` (centres undefined): 0.313% (inactive).

By inhibition is commonly meant the relative decrease from the control value, in per cent.
